Only some compounds are listed: those with a hit (about 3.4% of all), similar ones and a draw of the others.
Mcl1-Noxa inh: Mcl-1/Noxa interaction inhibition; Q07820; TR-FRET Mcl-1/Noxa peptide binding, 2 h; inhibition, % at 21.7 µM; 220,000 tested, 1.5% active; AID 1022;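 active = compounds that cut the protein-peptide binding signal by more than 50% relative to plate controls in a single-dose test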;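 also: His-tagged Mcl-1 with rhodamine Noxa BH3 peptide and terbium anti-His antibody; 0% = Mcl-1 plus Noxa peptide wells and 100% = peptide-only wells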
Target sequence (Q07820 whole entry, looked up): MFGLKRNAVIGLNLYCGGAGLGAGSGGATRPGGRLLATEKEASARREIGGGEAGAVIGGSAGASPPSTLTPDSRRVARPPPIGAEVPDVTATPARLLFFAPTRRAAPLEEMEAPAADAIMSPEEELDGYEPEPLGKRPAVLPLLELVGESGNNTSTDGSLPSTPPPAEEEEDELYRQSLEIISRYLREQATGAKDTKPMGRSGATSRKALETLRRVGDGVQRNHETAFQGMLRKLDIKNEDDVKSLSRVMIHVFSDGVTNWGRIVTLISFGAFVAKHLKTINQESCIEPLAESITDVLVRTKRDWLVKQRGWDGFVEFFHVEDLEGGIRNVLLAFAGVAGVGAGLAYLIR
Calpain2 inh: calpain II (pig) inhibition; purified calpain II, fluorogenic peptide substrate, 30 min; inhibition, % at 16 µM; 220,000 tested, 0.37% active; AID 1236;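 active = inhibition above about 50%, limit read from the data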
p47phox inh: blocks human p47phox regulatory protein of NADPH oxidases | p47phox/p22phox peptide binding, fluorescence polarization, 2 h | 220,000 tested, 0.53% active | AID 1274 | inhibition, % at 24.7 µM | P14598;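 active = inhibition above about 30%, limit read from the data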;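 also: 0% = p47phox with labelled peptide and 100% = labelled peptide alone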
Mcl-1 Bim block: inhibitors of Bim-Mcl-1 interaction, human; Q07820; Bead-based flow cytometry, Bim peptide-Mcl-1 binding; inhibition, % at 10 µM; 190,000 tested, 0.1% active; in the data active = inhibition above about 40%;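 also: 0% = no compound tracer wells and 100% = peptide blocker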
Mcl1-Bid inh: Mcl-1/Bid interaction inhibition; inhibition, % at 21.7 µM; Q07820; TR-FRET Mcl-1/Bid-Dy647 peptide binding, 1536-well; AID 1021; 220,000 tested, 0.97% active;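 active = compounds that cut the binding signal by more than half at the single screening dose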;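 also: His-tagged Mcl-1 with europium anti-His antibody binding Bid BH3 peptide; 0% = Mcl-1 plus peptide wells and 100% = peptide-only wells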
14-3-3 Bad inh: disrupts binding of bovine 14-3-3 zeta to phospho-Bad peptide. P63103. TR-FRET 14-3-3zeta/Dy647-pBad peptide displacement, 1 h. inhibition, % at 21.7 µM. 220,000 tested, 0.71% active. AID 781;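 active = inhibition above about 70%, limit read from the data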;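 also: 0% = full 14-3-3 plus peptide FRET controls and 100% = background without 14-3-3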
Numbers without * were called inactive; nt = no result given; [ ] = remark or other dose.

SMILES	Mcl1-Noxa inh	Calpain2 inh	p47phox inh	Mcl-1 Bim block	Mcl1-Bid inh	14-3-3 Bad inh
COc1ccc(C(=O)Nc2ccc(/C(C)=N/NC(=O)c3ccccc3O)cc2)cc1OC	7	4	1	-6	-14	4
Cc1cc(Cl)ccc1OCC(=O)NCC(=O)N/N=C/c1ccco1	-3	-34	-11	0	-14	-13
COc1ccc2[nH]c3c(=O)n(Cc4ccc(C(=O)N5CCCC5)cc4)c(=S)[nH]c3c2c1	78*	-40	12	0	-34	1
CCOc1cc(N2CCOCC2)c(OCC)cc1NC(C)C(=O)N1CCN(CC)CC1 (stereo unspecified)	28	-3	67*	4	5	16
CCn1c(SCC(=O)Nc2cccc(C)c2)nc2c(c1=O)SC(C)C2 (stereo unspecified)	-9	-22	1	0	-30	5
COc1ccc(-c2nc3n(n2)C(c2ccccc2Cl)C(C(N)=O)=C(C)N3)cc1 (stereo unspecified)	-14	12	5	-7	-13	7
Nc1c(C(=O)Nc2ccccc2)c2nc3ccccc3nc2n1-c1ccc(O)cc1	38	-10	1	nt	7	6
CCCCn1c(SCc2ccc(C(=O)OC)o2)nc2cc(S(N)(=O)=O)ccc21	4	-26	-32	-4	-31	7
CCOc1ccc(CN2CCN(C(=O)c3cccc(F)c3)CC2)cc1	36	-9	0	0	66*	72*
CCCCN=C1NN=C(c2cccc([N+](=O)[O-])c2)CS1	51*	37	6	3	9	-5
CCOc1ccc(S(=O)(=O)N2CCN(c3ccccc3F)CC2)c2cccnc12	8	-3	-12	-3	1	7
CCOC(=O)C1CCN(Cc2ccc(F)cc2)CC1	-14	20	0	0	51*	61
CC1(C)Oc2ccc(C(=O)NN)cc2NC1=O	0	3	8	-2	-13	-3
O=[N+]([O-])c1ccc(NC(=S)NCCc2ccc(F)cc2)cc1	52*	9	-22	-16	6	-12
Cc1cccc(NC(=O)Cn2cnc3ccccc3c2=O)c1C	2	12	-3	2	-6	92*
CCOC(=O)c1c(CSc2ccccc2)n(C)c2cc(Br)c(OCC(O)CNC(CO)(CO)CO)cc12 (stereo unspecified)	20	-55	42*	nt	30	-16
CCOCCCNc1ncc2c(n1)CC(c1ccc(C)cc1)CC2=O (stereo unspecified)	-13	-1	-6	-2	8	14
CCOC(=O)c1c(CS(=O)(=O)c2ccccc2)n(C)c2cc(Br)c(O)c(CN(C)C)c12	62*	30	-5	0	-26	1
Cc1ccc(C(=O)C2=C(O)C(=O)N(Cc3ccccc3)C2c2cccnc2)o1 (stereo unspecified)	8	-13	55*	-4	-11	37
O=[N+]([O-])c1ccc2c(OCc3nnc(-c4ccccc4Br)o3)ncnc2c1	61*	-18	-8	nt	6	8
Cc1cccc(N(C)C(=O)C2CCCN2S(=O)(=O)c2cccc3nsnc23)c1 (stereo unspecified)	-10	0	4	nt	-22	-2
COC(=O)c1sc(-c2ccc(Cl)cc2)cc1NC(=O)COCC(=O)O	3	-73	-5	nt	13	9
CCN1CCN(C(=O)CN(c2ccc(F)c(Cl)c2)S(C)(=O)=O)CC1	-5	4	2	-4	-15	-6
O=C(CCl)Nc1cc2[nH]c(=O)[nH]c2cc1Br	51*	-40	3	3	-17	-4
O=c1c(C=NCCCO)c(-c2ccccc2)[nH]n1-c1nc2ccccc2s1	33	-32	-30	-1	62*	71*
SMILES	Mcl1-Noxa inh	Calpain2 inh	p47phox inh	Mcl-1 Bim block	Mcl1-Bid inh	14-3-3 Bad inh
O=C(Nc1ccccc1N1CCCC1)c1ccc([N+](=O)[O-])cc1Cl	12	30	1	1	-27	-3
O=C(CCCOc1ccc(Cl)cc1Cl)Nc1cccnc1	11	-10	-6	-2	28	78*
CCCCNC(=O)c1ccccc1NC(=O)CCC	9	-14	-8	-3	-4	0
O=C(Nc1ccc([N+](=O)[O-])cc1)Nc1ccc(N2CCOCC2)c2nonc12	94*	-125	-19	-1	48	18
Cc1ccc(S(=O)(=O)N(C)C)cc1NC(=S)NNC(=O)C1CC1	23	9	-16	-5	-13	-1
NS(=O)(=O)c1ccc(Sc2nc3ccccc3s2)c([N+](=O)[O-])c1	-2	-11	-12	nt	-14	-3
CC(C)(C)C(=O)NC(=S)Nc1ccc(F)cc1	2	5	-9	-3	-34	-3
COCCCN1CC23C=CC(O2)C(C(=O)O)C3C1=O (stereo unspecified)	7	7	-7	0	-18	-2
COc1ccc(-c2cc(-c3ccc(OC)cc3)nc(-c3ccc4c(c3)NC(=O)CO4)c2)cc1	-6	-126	-17	0	-13	-1
Cc1cc(N)ccc1N1CCCC1	83*	-68	97*	32	-24	97*[fluorescence artefact?]
O=C(N/N=C/c1ccncc1)c1cc2c(ccc3ccccc32)o1	22	-37	4	-5	10	nt
Cc1cccc(CN2CCc3c(OCC(=O)NCc4ccco4)cccc3C2=O)c1	3	6	-4	-7	95*	6
CCOC(=O)N1CCN(C(=O)c2ccc(CS(=O)(=O)c3ccccc3OC)o2)CC1	59*	-6	-1	2	-44	-2
COc1ccc(-c2nn(-c3ccccc3)cc2CO)cc1	3	5	-12	-4	-4	3
CCOc1ccc(N/C=C/C(=O)c2ccccc2)c([N+](=O)[O-])c1	-8	28	31*	-5	17	-6
CCCC(=O)c1ccc(N2CCN(C(=O)OCC)CC2)c(F)c1	-4	13	-5	-1	-5	77*
Cc1ccc(CNc2nc(C)nc3sc4c(c23)CCC4)cc1	-16	9	-6	0	91*	-16
CC(=O)OC(C(=O)NCCN1CCOCC1)c1c(F)cccc1F (stereo unspecified)	-6	5	3	-2	-45	-3
CCn1c2ccccc2c2cc(/C=N/NC(=O)c3ccc(O)cc3)ccc21	42	-110	-48	-5	-7	1
CC(=O)N1CCN(CC(=O)Nc2cccc(S(=O)(=O)N3CCCCCC3)c2)CC1	9	9	-3	-3	-19	-14
O=C(CN1CCN(Cc2cccc(Cl)c2)C1=O)NCc1cccs1	7	-6	-2	0	-12	-9
COc1ccc(C(=O)/C=C/C(=O)N(CC(=O)NC2CCCCC2)Cc2ccccc2)c(O)c1	6	-74	30*	-3	37	1
CCCC(=O)OCCNc1cc(Sc2nc3ccccc3[nH]2)c2nonc2c1[N+](=O)[O-]	52*	7	-5	-1	-62	-12

Screening data (PubChem)
